Activity calls are given as the source filed them. The calls were made as follows: active = hit-call score of the fitted dose curve at least 0.9, where 1 is the maximum; inactive = score below 0.9.

Read-out in this test: Transforming growth factor beta 1 (TGFb1), TGFB1 (gene 7040)
Put plainly: BSK_BE3C_TGFb1: BioMAP Diversity Plus: BE3C Assay for Transforming growth factor beta 1 (TGFb1) Biomarker Activity (AID 2283036). As to conditions: primary human bronchial epithelial cells; actives raise or lower the signal. Here is the method: BSK_BE3C is a cell-based, multiplexed-readout assay that uses bronchial epithelial cell, a human lung primary cell, with measurements taken at 24 hours after chemical dosing in a 96-well plate.BSK_BE3C_TGFb1 is an assay component measured in the BSK_BE3C assay. It measures TGF-b1 antibody related to regulation of gene expression using ELISA technology.Data from the assay component BSK_BE3C_TGFb1 was analyzed into 1 assay endpoint. This assay endpoint, BSK_BE3C_TGFb1, was analyzed with bidirectional fitting relative to DMSO as the negative control and baseline of activity. Using a type of binding reporter, gain or loss-of-signal activity can be used to understand changes in the signaling as they relate to the gene TGFB1. Furthermore, this assay endpoint can be referred to as a primary readout, because this assay has produced multiple assay endpoints where this one serves a signaling function. To generalize the intended target to other relatable targets, this assay endpoint is annotated to the growth factor intended target family, where the subfamily is transforming growth factor beta.
The levels of cell surface (or secreted, indicated by the prefix "s") biomarker endpoints were measured by ELISA. Overt cytotoxicity to cells in confluent adherent cultures (all systems other than the BT system) was assessed by measuring total protein levels using sulforhodamine B (SRB) staining in parallel cultures at the time of biomarker measurements, indicated as SRB endpoints. For proliferation assays for adherent cell types, individual cell types are cultured at sub-confluence and relative cell numbers quantified by SRB staining at time points optimized for each system (48 h: 3C and CASM3C systems; 72 h: BT and HDF3CGF systems; 96 h: SAg system). SRB was performed by staining cells with 0.1% SRB after fixation with 10% TCA and reading wells at 560 nm.Viability and proliferation of PBMC (T cells) was quantified by Alamar Blue reduction for the SAg and BT systems. For PBMC viability (referred to as PBMC Cytotoxicity within the assay endpoint names), cells were plated (75,000/well in a 96-well plate) and then chemical samples added for 1 h before addition of activators, SEB and TSST-1 (20 ng/mL final concentration each). Cells were incubated for 90 h. Then, Alamar Blue (20 uL/well) (Invitrogen, Cat DAL1100) was added for 6 h, and the plates were read with a fluorescence microplate reader at 546/580 nm (excitation/emission). For PBMC proliferation, cells were plated and activated as above but incubated for only 16 h prior to addition of Alamar Blue. Plates were read after 6 h.
In the case of `COc1ccc(S(=O)(=O)N2C(=O)[C@@](c3ccccc3OC)(N3C[C@H](O)C[C@H]3C(=O)N(C)C)c3cc(Cl)ccc32)c(OC)c1`, the result was inactive.
On to `Cc1cccc(Nc2cc(Cl)nc(SCC(=O)O)n2)c1C`, for which the result was inactive.
Consider `CC1(C)NC(=O)NC1=O`, for which the outcome was inactive.
In the case of `O=C(O)CCCCC(=O)O`, the result was inactive.
Next, `CCCCCCCCCCCC(=O)OC`: “inactive”.
The same measure for `Cc1ccc2ncccc2c1`: “inactive”; for `NS(=O)(=O)c1cc2c(cc1Cl)NCNS2(=O)=O`: “inactive”; for `O=C(OCCCCCOC(=O)c1ccccc1)c1ccccc1`: “inactive”.
`COc1ccc(C)cc1N`: the outcome was inactive.
`Cc1ccc(N(C)C)cc1`: the outcome was inactive.
For `COc1cc(S(=O)(=O)O)c(C)cc1N=Nc1c(O)ccc2cc(S(=O)(=O)O)ccc12`, the outcome was inactive.
For the compound `CCCCCCCCCCCCCCCCCC(=O)O`, the outcome was inactive.
The same measure for `CCCCCCCCCCCCCO`: “inactive”; for `CC(=O)OCCOCCOCCOC(C)=O`: “inactive”; for `Cc1ccc(C)c(O)c1C`: “inactive”.
The same measure for `CC(C)(C)c1cc(O)c(C(C)(C)C)cc1O`: “inactive”.
Next, `CCOc1ccc2c(c1)C(C)=CC(C)(C)N2`: “inactive”.
Take `CCOC(=O)C(C)(C)Oc1ccc(Cl)cc1`: the outcome was inactive.
On to `Nc1ccc2c(c1)C(=O)c1ccccc1C2=O`, for which the result was inactive.
Next, `Nc1ccccc1N`: “inactive”.
The same measure for `Cc1cccc(C)c1O`: “inactive”.
The same measure for `Oc1ccc2c(c1)OC[C@@H](N1CCC(O)(c3ccc(F)cc3)CC1)[C@H]2O`: “inactive”.
On to `CCc1c(C(=O)NN2CCCCC2)nn(-c2ccc(Cl)cc2Cl)c1-c1ccc(Br)cc1`, for which the result was inactive.
Next, `CCCc1cc(=O)[nH]c(=S)[nH]1`: “inactive”; `NCCO`: “inactive”.
Next, `CCCCOC(=O)CCCCCCCCC(=O)OCCCC`: “inactive”; `O=C(O)Cc1ccccc1Nc1c(Cl)cccc1Cl`: “inactive”; `CC(=O)OC/C=C(\C)CCC=C(C)C`: “inactive”.
The same measure for `Cc1cccc([N+](=O)[O-])c1C`: “inactive”.
With `Cc1oc(-c2ccccc2)nc1CCOc1cccc2c1ccn2CCC(=O)O`, the outcome was inactive.
Consider `CC(=O)C(C)=CC1C(C)=CCCC1(C)C` (stereo not given), for which the result was inactive.
The same measure for `Clc1cc(Cl)c(Cl)cc1Cl`: “inactive”.
The same measure for `CC1(C)CC(N=C=O)CC(C)(CN=C=O)C1` (stereo not given): “inactive”; for `Nc1ccc(S(=O)(=O)c2ccc(N)cc2)cc1`: “inactive”.
The same measure for `C=CCc1ccc(O)c(OC)c1`: “inactive”; for `Cc1ccc(Cl)cc1`: “inactive”.
On to `Cc1ccc(C(C)C)c(O)c1`, for which the result was inactive.
`COc1cc(C=O)ccc1O`: the result was inactive.
The same measure for `COCCOC[C@H](CC1(C(=O)NC2CCC(C(=O)O)CC2)CCCC1)C(=O)Oc1ccc2c(c1)CCC2` (stereo not given in full): “inactive”; for `Cc1ccc(C)c(C)c1`: “inactive”.

(Values after PubChem BioAssay (EPA / NIEHS).)
